Data: PubChem BioAssay (EPA / NIEHS)
Active and inactive are the calls of the source. Rule for the calls: active = hit-call score of the fitted dose curve at least 0.9, where 1 is the maximum; inactive = score below 0.9.

What was measured:
Details in all cases: mRNA level, 48 h; actives raise or lower the signal
[1] = read-out: Tumor necrosis factor receptor superfamily member 6 (Homo sapiens) (UniProt P25445); test: LTEA_HepaRG_FAS: Life Technologies and Expression Analysis (LTEA) Assay for Fas cell surface death receptor (FAS) using HepaRG (AID 2283447)
Method in brief: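 FAS transcript level was measured by TaqMan qRT-PCR against three housekeeping genes after 48 h chemical exposure. Cells were HepaRG, 0.5% DMSO vehicle, with a top concentration of 100 uM and half-log dilutions over eight points, in duplicate.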

[2] = read-out: Cyclin D2 (CCND2), CCND2 (gene 894); test: LTEA_HepaRG_CCND2: Life Technologies and Expression Analysis (LTEA) Assay for Cyclin D2 (CCND2) using HepaRG (AID 2283449)
Method in brief: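 Read-out is CCND2 mRNA level measured by qRT-PCR in human HepaRG liver cells and normalised to three housekeeping genes. Chemicals were applied for 48 h at up to 100 uM, with gain or loss fitted relative to 0.5% DMSO.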

[3] = read-out: Cyclin Dependent Kinase Inhibitor 1A (CDKN1A), CDKN1A (gene 1026); test: LTEA_HepaRG_CDKN1A: Life Technologies and Expression Analysis (LTEA) Assay for Cyclin Dependent Kinase Inhibitor 1A (CDKN1A) using HepaRG (AID 2283450)
Method in brief: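 Read-out is CDKN1A mRNA by TaqMan qRT-PCR, normalized to three housekeeping genes and fitted in both directions against the DMSO baseline. Human HepaRG cells were treated 48 h with test chemicals up to 100 uM in half-log steps, 0.5% DMSO.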

[4] = read-out: Cyclin D1 (CCND1), CCND1 (gene 595); test: LTEA_HepaRG_CCND1: Life Technologies and Expression Analysis (LTEA) Assay for Cyclin D1 (CCND1) using HepaRG (AID 2283451)
Method in brief: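 HepaRG plated 48 h, medium switched to serum-free induction medium, chemicals added in duplicate (top 100 uM, half-log steps, 0.5% DMSO) for 48 h, cells lysed, RNA measured by TaqMan qRT-PCR.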

[5] = read-out: catalase (CAT), CAT (gene 847); test: LTEA_HepaRG_CAT: Life Technologies and Expression Analysis (LTEA) Assay for catalase (CAT) using HepaRG (AID 2283452)
Method in brief: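 Expression of CAT was quantified by TaqMan qRT-PCR with ACTB/GAPDH/POLR2A normalization after 48 h chemical exposure of HepaRG. Eight-point half-log series, top 100 uM, in 0.5% DMSO; gain or loss fitted against vehicle.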

[6] = read-out: flavin-containing dimethylaniline monooxygenases 3 (FMO3), FMO3 (gene 2328); test: LTEA_HepaRG_FMO3: Life Technologies and Expression Analysis (LTEA) Assay for flavin-containing dimethylaniline monooxygenases 3 (FMO3) using HepaRG (AID 2283453)
Method in brief: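 Differentiated HepaRG cells in serum-free induction medium, exposed 48 h in duplicate to 8 half-log concentrations up to 100 uM in 0.5% DMSO. FMO3 mRNA by qRT-PCR, normalized to ACTB, GAPDH, POLR2A; bidirectional fit vs DMSO.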

[7] = read-out: Cytochrome P450 (CYP1A1), CYP1A1 (gene 1543); test: LTEA_HepaRG_CYP1A1: Life Technologies and Expression Analysis (LTEA) Assay for Cytochrome P450 (CYP1A1) using HepaRG (AID 2283454)
Method in brief: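 HepaRG, 48 h post-plating switched to serum-free induction medium; 8-pt conc-response (top 100 uM, half-log, 0.5% DMSO), duplicates, 48 h. Lysis in RLT, TaqMan qRT-PCR for CYP1A1; gain or loss vs DMSO.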

[8] = read-out: CFLAR gene, CFLAR (gene 8837); test: LTEA_HepaRG_CFLAR: Life Technologies and Expression Analysis (LTEA) Assay for CFLAR gene using HepaRG (AID 2283455)
Method in brief: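 HepaRG, 48 h exposure, 8-pt conc-response (100 uM top, half-log), 0.5% DMSO vehicle, duplicates. CFLAR expression by qRT-PCR; ACTB/GAPDH/POLR2A normalization; gain or loss fit vs DMSO baseline.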

[9] = read-out: Forkhead box O1 (FOXO1), FOXO1 (gene 2308); test: LTEA_HepaRG_FOXO1: Life Technologies and Expression Analysis (LTEA) Assay for Forkhead box O1 (FOXO1) using HepaRG (AID 2283456)
Method in brief: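 Readout is FOXO1 transcript level by multiplexed qRT-PCR against three housekeeping genes, curve-fitted in both directions relative to 0.5% DMSO vehicle. Human HepaRG cultures received chemicals for 48 h, up to 100 uM in half-log steps.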

[10] = read-out: growth arrest and DNA damage 45 (GADD45A), GADD45A (gene 1647); test: LTEA_HepaRG_GADD45A: Life Technologies and Expression Analysis (LTEA) Assay for growth arrest and DNA damage 45 (GADD45A) using HepaRG (AID 2283458)
Method in brief: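 Differentiated HepaRG cells exposed 48 h in serum-free induction medium to 8 concentrations, top 100 uM in half-log steps, 0.5% DMSO. GADD45A mRNA quantified by qRT-PCR, normalized to ACTB, GAPDH and POLR2A; bidirectional fit versus DMSO.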

[11] = read-out: Forkhead box O3 (FOXO3), FOXO3 (gene 2309); test: LTEA_HepaRG_FOXO3: Life Technologies and Expression Analysis (LTEA) Assay for Forkhead box O3 (FOXO3) using HepaRG (AID 2283459)
Method in brief: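 HepaRG, 48 h post-dose; 8 conc., half-log from 100 uM, 0.5% DMSO, duplicates; serum-free induction medium. Readout: FOXO3 mRNA, TaqMan qRT-PCR, housekeeping-normalized. Bidirectional curve fit vs DMSO baseline.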

[12] = read-out: ABC Transporter (ABCB1), ABCB1 (gene 5243); test: LTEA_HepaRG_ABCB1: Life Technologies and Expression Analysis (LTEA) Assay for ABC Transporter (ABCB1) using HepaRG (AID 2283460)
Method in brief: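 Expression of ABCB1 was quantified by qRT-PCR against three housekeeping genes after human HepaRG cultures received test chemicals for 48 hours. Concentrations spanned eight half-log steps topping at 100 uM in 0.5% DMSO; gain or loss of signal was fitted relative to vehicle.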

[13] = read-out: growth arrest and DNA damage 45 (GADD45B), GADD45B (gene 4616); test: LTEA_HepaRG_GADD45B: Life Technologies and Expression Analysis (LTEA) Assay for growth arrest and DNA damage 45 (GADD45B) using HepaRG (AID 2283461)
Method in brief: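 HepaRG, ~100,000 cells/well, 48 h plating; serum-free induction medium; cpd 100 uM top, half-log x8, 0.5% DMSO, duplicate, 48 h; lysis in RLT, RNA isolation, qRT-PCR; norm ACTB/GAPDH/POLR2A; bidirectional fit vs DMSO.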

[14] = read-out: ABC Transporter (ABCC3), ABCC3 (gene 8714); test: LTEA_HepaRG_ABCC3: Life Technologies and Expression Analysis (LTEA) Assay for ABC Transporter (ABCC3) using HepaRG (AID 2283462)
Method in brief: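 Human HepaRG, 48 h dosing, 8-pt half-log series from 100 uM, 0.5% DMSO vehicle, duplicates. ABCC3 mRNA by TaqMan qRT-PCR, housekeeping-normalized; bidirectional curve fit vs DMSO.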

[15] = read-out: Fatty acid synthase (Homo sapiens) (UniProt P49327); test: LTEA_HepaRG_FASN: Life Technologies and Expression Analysis (LTEA) Assay for Fatty Acid Synthase (FASN) using HepaRG (AID 2283448)
Method in brief: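 Differentiated HepaRG cells in serum-free induction medium exposed 48 h in duplicate to eight half-log concentrations, top 100 uM, 0.5% DMSO. FASN mRNA by qRT-PCR normalised to ACTB, GAPDH, POLR2A; bidirectional fit versus DMSO.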

Measured: AC50

Chain of Fatty acid synthase (Homo sapiens) (P49327 whole entry, looked up): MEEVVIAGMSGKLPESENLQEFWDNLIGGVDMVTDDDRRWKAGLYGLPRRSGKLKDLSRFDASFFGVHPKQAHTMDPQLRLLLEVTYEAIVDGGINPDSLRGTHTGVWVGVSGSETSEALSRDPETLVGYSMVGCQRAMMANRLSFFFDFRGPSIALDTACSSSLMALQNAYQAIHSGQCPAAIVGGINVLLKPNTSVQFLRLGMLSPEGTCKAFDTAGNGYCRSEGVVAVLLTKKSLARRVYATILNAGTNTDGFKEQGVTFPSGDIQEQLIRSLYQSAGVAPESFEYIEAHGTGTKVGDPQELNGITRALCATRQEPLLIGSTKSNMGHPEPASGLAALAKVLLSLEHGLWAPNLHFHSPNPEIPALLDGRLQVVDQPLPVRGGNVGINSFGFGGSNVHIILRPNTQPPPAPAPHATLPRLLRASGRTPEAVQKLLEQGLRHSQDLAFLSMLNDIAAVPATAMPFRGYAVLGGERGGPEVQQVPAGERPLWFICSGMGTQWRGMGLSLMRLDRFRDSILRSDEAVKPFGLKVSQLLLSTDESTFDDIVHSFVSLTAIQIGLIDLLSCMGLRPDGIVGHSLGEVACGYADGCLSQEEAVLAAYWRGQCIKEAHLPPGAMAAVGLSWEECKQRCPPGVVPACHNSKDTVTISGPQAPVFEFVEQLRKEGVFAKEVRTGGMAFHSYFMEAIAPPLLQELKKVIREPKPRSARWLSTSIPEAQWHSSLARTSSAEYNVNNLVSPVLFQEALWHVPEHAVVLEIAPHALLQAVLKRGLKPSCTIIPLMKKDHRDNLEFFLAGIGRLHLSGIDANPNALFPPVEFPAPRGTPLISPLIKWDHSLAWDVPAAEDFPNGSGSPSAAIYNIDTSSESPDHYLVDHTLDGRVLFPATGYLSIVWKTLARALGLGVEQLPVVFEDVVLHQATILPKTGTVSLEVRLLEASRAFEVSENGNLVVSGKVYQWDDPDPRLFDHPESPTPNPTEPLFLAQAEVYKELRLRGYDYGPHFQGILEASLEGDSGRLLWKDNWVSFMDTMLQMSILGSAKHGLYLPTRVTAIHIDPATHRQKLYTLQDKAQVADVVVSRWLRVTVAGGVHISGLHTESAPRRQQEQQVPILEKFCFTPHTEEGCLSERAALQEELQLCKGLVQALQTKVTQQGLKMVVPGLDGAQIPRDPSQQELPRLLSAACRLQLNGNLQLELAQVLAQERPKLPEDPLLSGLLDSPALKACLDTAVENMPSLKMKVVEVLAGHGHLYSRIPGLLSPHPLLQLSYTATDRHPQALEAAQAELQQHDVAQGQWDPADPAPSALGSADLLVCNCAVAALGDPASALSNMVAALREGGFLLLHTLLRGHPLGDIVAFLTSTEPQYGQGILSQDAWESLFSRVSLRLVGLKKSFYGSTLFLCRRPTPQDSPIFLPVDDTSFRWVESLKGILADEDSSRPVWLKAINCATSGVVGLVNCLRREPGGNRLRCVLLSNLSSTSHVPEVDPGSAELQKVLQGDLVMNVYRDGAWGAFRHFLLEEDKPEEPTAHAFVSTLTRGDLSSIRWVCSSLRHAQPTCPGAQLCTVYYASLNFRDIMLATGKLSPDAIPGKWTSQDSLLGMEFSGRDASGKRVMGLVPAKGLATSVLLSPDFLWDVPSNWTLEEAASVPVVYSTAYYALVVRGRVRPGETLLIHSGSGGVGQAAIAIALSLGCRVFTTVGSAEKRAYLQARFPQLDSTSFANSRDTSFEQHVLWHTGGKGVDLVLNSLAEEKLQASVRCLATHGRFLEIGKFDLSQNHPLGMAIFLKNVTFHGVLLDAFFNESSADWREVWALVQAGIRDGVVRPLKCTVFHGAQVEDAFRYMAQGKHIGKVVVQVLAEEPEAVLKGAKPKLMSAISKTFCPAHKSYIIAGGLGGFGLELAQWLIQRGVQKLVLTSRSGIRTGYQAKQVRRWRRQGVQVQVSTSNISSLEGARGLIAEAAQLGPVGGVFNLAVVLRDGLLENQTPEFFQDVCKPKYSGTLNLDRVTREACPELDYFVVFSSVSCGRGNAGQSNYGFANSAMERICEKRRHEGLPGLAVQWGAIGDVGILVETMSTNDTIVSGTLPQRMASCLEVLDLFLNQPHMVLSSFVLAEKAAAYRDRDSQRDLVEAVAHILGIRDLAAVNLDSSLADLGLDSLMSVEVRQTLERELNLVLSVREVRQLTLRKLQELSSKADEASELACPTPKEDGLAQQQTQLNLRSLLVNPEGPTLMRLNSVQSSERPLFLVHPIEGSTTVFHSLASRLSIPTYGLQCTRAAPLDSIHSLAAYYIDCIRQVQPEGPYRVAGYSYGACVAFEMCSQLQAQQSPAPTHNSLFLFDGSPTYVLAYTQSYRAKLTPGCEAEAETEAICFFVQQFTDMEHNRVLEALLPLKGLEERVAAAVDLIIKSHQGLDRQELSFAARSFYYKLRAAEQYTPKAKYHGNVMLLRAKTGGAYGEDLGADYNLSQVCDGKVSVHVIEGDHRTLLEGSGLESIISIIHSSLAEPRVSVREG

NC(N)=O
active: [7] 81.8 µM
inactive: [1] | [2] | [3] | [4] | [5] | [6] | [8] | [9] | [10] | [11] | [12] | [13] | [14]

Cc1ccc(S(=O)(=O)NC(=O)NN2CCCCCC2)cc1
inactive: [1] | [2] | [3] | [4] | [5] | [6] | [8] | [9] | [10] | [11] | [13] | [14]
active: [12] 20.1 µM

CCc1cccc(CC)c1N
inactive: [1] | [2] | [3] | [4] | [5] | [6] | [8] | [9] | [10] | [11] | [12] | [13] | [14]

O=S(=O)(O)c1ccc(N=Nc2c(O)ccc3cc(S(=O)(=O)O)ccc23)cc1
inactive: [1] | [2] | [3] | [4] | [5] | [6] | [8] | [9] | [10] | [11] | [12] | [13] | [14]
active: [7] 50 µM

NC(=O)N1c2ccccc2C=Cc2ccccc21
inactive: [1] | [15] | [3] | [4] | [5] | [6] | [8] | [9] | [10] | [11] | [12] | [13] | [14]

OCC(CO)(CO)CO
inactive: [1] | [3] | [5] | [6] | [8] | [9] | [10] | [11] | [12] | [13] | [14]
